Measurements published in PubChem BioAssay.
Unmarked numbers belong to inactive results. How the calls were made is not given here.

The compounds below were run against Pantothenate synthetase (Mycobacterium tuberculosis (strain ATCC 25618 / H37Rv)) (UniProt P9WIL5) (assay: Recombinant Mtb pantothenate synthetase (PanC) inhibitors, coupled enzyme, confirmatory (AID 375;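 further: 0% = full reaction with vehicle and 100% = no enzyme background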)). Details: coupled enzyme assay; at 10 µM, active compounds read high.
Pantothenate synthetase (Mycobacterium tuberculosis (strain ATCC 25618 / H37Rv)), sequence (P9WIL5 whole entry, looked up): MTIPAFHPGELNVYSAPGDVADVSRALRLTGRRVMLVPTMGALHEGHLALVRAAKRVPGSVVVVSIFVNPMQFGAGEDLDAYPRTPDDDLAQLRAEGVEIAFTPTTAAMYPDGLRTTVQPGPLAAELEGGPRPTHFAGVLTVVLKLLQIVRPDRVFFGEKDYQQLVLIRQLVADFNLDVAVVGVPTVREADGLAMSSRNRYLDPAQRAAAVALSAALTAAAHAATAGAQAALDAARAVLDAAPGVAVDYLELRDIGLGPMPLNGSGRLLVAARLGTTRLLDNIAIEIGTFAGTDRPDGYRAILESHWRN

Question: Which inhibition does the source give for O=C(CSc1nc2ccccc2s1)N1CCOCC1 here?
Answer: 0%

Question: Which inhibition does the source give for CC(C)CCNC(=O)C(c1ccco1)N(CC1CCCO1)C(=O)Cn1nnc2ccccc21 (configuration not stated) here?
Answer: 0%

Question: For CN1CC=C2C(C#N)=C(N)C(C#N)(C#N)[C@H](c3cccc(Cl)c3)C2C1 (some centres not stated), which inhibition is on record?
Answer: 0%

Question: With Cc1ccc(-c2oc3ccccc3c(=O)c2O)cc1 as the compound, how does the inhibition read?
Answer: 0%

Question: How did the inhibition turn out when CN(C)C(=O)C12CCC(C)(c3nc4ccccc4nc31)C2(C)C (configuration not stated) was run?
Answer: 4%

Question: With Cc1cc(NC(=O)CSc2nc3ccsc3c(=O)n2NC(=O)c2ccccc2)no1 as the compound, how does the inhibition read?
Answer: 1%

Question: How did the inhibition turn out when Cc1cc(NC(=O)CSc2ccc3nnc(-c4cccc(F)c4)n3n2)no1 was run?
Answer: 0%

Question: CC1=Nn2c(nnc2-c2ccc(F)cc2)SC1 was tested. Which inhibition did it give?
Answer: 0%

Question: How did the inhibition turn out when COCCN1C(=O)C(=O)/C(=C(/O)c2cccc(OC)c2)C1c1ccncc1 (configuration not stated) was run?
Answer: 1%

Question: How did the inhibition turn out when Cc1ccc(S(=O)(=O)N2CCCC2C(=O)n2nc(C)cc2C)cc1 (configuration not stated) was run?
Answer: 0%

Question: For CCOC(=O)c1[nH]c2ccc(OC)cc2c1NC(=O)CCN1CCC(C)CC1, which inhibition is on record?
Answer: 0%

Question: For N#C/C(C(=O)N1CCOCC1)=C1/SC=C(c2ccccc2)N1c1ccccc1, which inhibition is on record?
Answer: 7%

Question: Which inhibition does the source give for COC(=O)c1[nH]c2cccc(C)c2c1NC(=O)CN1CCCc2ccccc21 here?
Answer: 1%

Question: Cc1nc2sc(C(c3cccs3)N3CCC(C(N)=O)CC3)c(O)n2n1 (configuration not stated) was tested. Which inhibition did it give?
Answer: 2%

Question: How did the inhibition turn out when C=CCc1ccccc1OCC(O)CNC(C)C (configuration not stated) was run?
Answer: 8%

Question: With Cc1ccc2c(c1)C1CCCC3C1N2CC(=O)N3Cc1ccccc1 (configuration not stated) as the compound, how does the inhibition read?
Answer: 0%

Question: With CC1CCCN(c2ccc(C(=O)NCc3cccs3)cn2)C1 (configuration not stated) as the compound, how does the inhibition read?
Answer: 1%
